Sampled rows, rich in hits. Any-hit rate of the full collection: about 19%.
DT40 TDP1 CPT: growth inhibition of DT40 Tdp1-/-;hTDP1 cells with camptothecin (screen for TDP1 inhibitors) | 12% of 420,000 active | Potency, µM (top dose mostly 46.2 µM), without a hit: at the top dose activity change, negative = growth inhibition, most hits filed as inhibitors | chicken DT40 Tdp1-/-;hTDP1 cells + 20 nM CPT, ATP luminescence, 48 h | AID 686979; further: nearly all actives have a fitted effect of over 55% in size
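Chicken DT40 Tdp1-/- cells complemented with human TDP1, 400 cells/well, exposed to compounds plus 20 nM camptothecin for at least 48 h at 37 C; viability read as ATP content by CellTiter-Glo luminescence.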
HT1080NT lethal: kills 2HG-producing HT-1080-NT fibrosarcoma cells | HT-1080-NT fibrosarcoma viability, CellTiter-Glo ATP luminescence, 48 h | Potency, µM (series often up to 46.1 µM), inactives show at the highest dose activity, negative = less viability, actives largely listed as cytotoxic | 1.6% of 360,000 active | AID 686970;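 further: NT is the 2HG producing partner of a matched IDH1 knockdown line; 0% = DMSO-treated cells and -100% = media-only wells without cells; nearly all actives have a fitted effect of over 55% in size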
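Viability of the 2HG-overproducing fibrosarcoma line after 48 hours of compound exposure at 37 degrees C was determined by luminescence with CellTiter-Glo, and concentration-effect curves were then fitted and categorized.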
KB-3-1 tox: KB-3-1 parental cell cytotoxicity; KB-3-1 viability, CellTiter-Glo ATP luminescence, 72 h; 1.4% of 400,000 active; AID 1347075; Potency, µM (series often up to 46.1 µM), most hits filed as cytotoxic; further: nearly all actives have a fitted effect of over 60% in size
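KB-3-1 cells, DMEM (no phenol red) + 10% FBS; compound by pin transfer, 72 h, 37 °C. Readout: CellTiter-Glo luminescence after 10 min. Data normalized, curve-fitted.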
TDP1 cell noCPT: qHTS for Inhibitors of human tyrosyl-DNA phosphodiesterase 1 (TDP1): qHTS in cells in absence of CPT; DT40 Tdp1-/- hTDP1 cells, no CPT, ATP luminescence, 48 h; Potency, µM (series often up to 46.2 µM), inactives show at the highest dose activity change, negative = growth inhibition, hits mostly inhibitors; 15% of 420,000 active; further: nearly all actives have a fitted effect of over 55% in size
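Stably hTDP1-transfected Tdp1-null chicken DT40 cells were treated with library compounds minus camptothecin and grown for at least 48 hr at 37 °C, after which cellular ATP was quantified by luminescence.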
KB-V1 MDR tox: KB-V1 MDR subline cytotoxicity | KB-V1 MDR cells viability, CellTiter-Glo, 72 h | Potency, µM (titrated, usually from 46.1 µM), actives largely listed as cytotoxic | 3.4% of 400,000 active | AID 1347076; further: nearly all actives have a fitted effect of over 60% in size
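KB-V1 MDR subline cells in DMEM (phenol-red free, 10% FBS) exposed to compounds in qHTS concentration series for 72 h at 37 degrees C. Viability read by CellTiter-Glo luminescence; concentration-effect curves fitted after normalization and correction.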
HT1080 IDH1KD tx: kills HT-1080 cells with IDH1 knockdown | Potency, µM (top dose mostly 46.1 µM), without a hit: at the top dose activity, negative = toxicity, most hits filed as cytotoxic | 2% of 360,000 active | HT-1080 IDH1 knockdown viability, ATP luminescence, 48 h;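 further: 0% = DMSO wells and -100% = cell-free medium wells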
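In this qHTS, HT-1080 cells depleted of IDH1 are exposed for 48 h at 37 °C to compound titrations. Toxicity is scored from CellTiter-Glo luminescence, with DMSO as full viability and medium alone as none.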
* hit, by the source's call; i = inactive; ? = inconclusive; . = not tested or not shown; [ ] = another dose, or the depositor's remark. The call rests on the fitted dose curve; in most records, active means well fitted curve in the direction sought with a large enough effect; inconclusive means small, poorly fitted or top-dose-only effect, or another doubt; inactive means no such curve, though single readings can be large; an effect the other way counts as inactive or inconclusive. Unless noted, on the % scale 0 is the no-effect control and ±100 the full control effect; potency means the concentration at half of the fitted maximal effect.

SMILES	DT40 TDP1 CPT	HT1080NT lethal	KB-3-1 tox	TDP1 cell noCPT	KB-V1 MDR tox	HT1080 IDH1KD tx
O=C(COc1coc(CN2CCc3ccccc32)cc1=O)NCCc1ccccc1	?	4%	i	18µM*	i	1%
O=C(CSc1c2c(nc3ccc(Cl)cc13)CCCC2)N1CCN(c2cccc(Cl)c2)CC1	16µM*	.	.	?	.	.
O=C(NCc1ccccc1F)C1CCCN1C(=O)NC1CCCCC1 (stereo not drawn)	17%	0%	i	-2%	21µM*	0%
CC(=O)[C@H]1CC[C@H]2C3CC=C4C[C@@H](O)CC[C@]4(C)C3CC[C@]12C (stereo partly drawn)	6%	.	.	14%	.	.
CC1=C(C(=O)N(C(C)C)C(C)C)CC(CC(=O)NCc2cccc3ccccc23)C(=O)N1Cc1ccc(C(C)(C)C)cc1 (stereo not drawn)	?	?	23µM*	?	?	?
CCOC(=O)C1=CN(Cc2cccc(F)c2)S(=O)(=O)N(C)C1c1ccc(F)c(Cl)c1 (stereo not drawn)	?	5%	i	16µM*	i	1%
CC(=O)c1cccc(Nc2ccc3cc(S(=O)(=O)N4CCCC4)ccc3n2)c1	?	.	i	?	i	.
CCN(C(=O)C1CCN(S(=O)(=O)c2ccc3c(c2)CCCN3C(C)=O)CC1)c1cccc(C)c1	?	.	i	23µM*	i	.
O=C(Nc1nc2n(n1)C(c1ccccc1)C=C(c1ccccc1)N2)c1ccc(Cl)c([N+](=O)[O-])c1 (stereo not drawn)	12µM*	.	i	12µM*	i	.
CCC(=O)c1ccc(OCC(=O)OCC(=O)Nc2sccc2C(N)=O)cc1	2%	1%	i	-2%	i	0%
COc1ccc(-c2cnc(C(O)c3ccc(OC)c(F)c3)[nH]2)cc1 (stereo not drawn)	?	5%	i	-7%	i	27%
O=C(NCC1CCCO1)C(C(=O)c1ccccc1)n1ccccc1=O (stereo not drawn)	?	-1%	i	10µM*	?	10%
Cc1ccc(-c2nc3ccccc3[nH]2)cc1NC(=O)COc1ccc(Cl)cc1Cl	6.5µM*	.	i	5.2µM*	?	.
COc1ccccc1/C=N/NS(=O)(=O)c1ccccc1	-19%	2%	i	-29%	i	-9%
CCOc1ccc(OC(=O)c2c(-c3ccccc3Cl)noc2C)cc1	?	.	i	21µM*	i	.
CC1=C(C(=O)N(C)C)CC(CC(=O)NC(c2ccccc2)c2ccccc2)C(=O)N1Cc1ccccc1 (stereo not drawn)	-1%	0%	i	-22%	?	-3%
CC(=O)N(c1ccc2oc(=O)sc2c1)S(=O)(=O)c1ccc(C(=O)O)cc1	1%	1%	i	-16%	i	0%
COc1ccc(-c2nc(CSCC(=O)NCCC3=CCCCC3)c(C)o2)cc1OC	?	-21%	i	?	21µM*	-9%
CCC1Sc2ccc(S(=O)(=O)N3CCN(c4ccccc4)CC3)cc2NC1=O (stereo not drawn)	15µM*	9%	i	?	i	5%
O=c1c(-c2ccc(O)cc2)coc2c(C3OC(CO)C(O)C(O)C3O)c(O)ccc12 (stereo not drawn)	-7%	.	.	-4%	.	.
COc1ccc(CCNc2ncnc3onc(C)c23)c(OC)c1	1.2µM*	.	?	0.52µM*	i	.
CS(=O)(=O)c1ncc(CO)n1Cc1ccccc1	15%	10%	i	11%	i	13%
O=C1NC[C@H](c2ccccc2)OC(=O)[C@@H](Cc2ccc(F)cc2)C/C=C\C[C@H]1CC(=O)N(CCO)Cc1ccccc1	8.2µM*	?	i	?	i	?
Cc1nc(C(F)(F)F)c(C(=O)NC(=O)Nc2ccccc2)s1	-2%	-1%	i	-19%	i	-3%
CCOc1ccc(NC(=O)C2CCN(S(=O)(=O)c3c(C)noc3/C=C/c3ccco3)CC2)cc1	-18%	.	.	?	.	.
Cc1cc2c(cc3c(SCc4ccc(Cl)cc4)nnc(C)n32)o1	?	.	i	?	i	.
